According to PubChem BioAssay:
Calls of active or inactive are those of the source. Unless noted, no rule for the calls is given here.

Experiments:
[1] = anti-His antibody binders, primary screen, artefact control for SMM control protein annotation, biochemical, small-molecule microarray, 635 nm fluorescence (AID 1128); settings: anti-His Alexa647 antibody binding, higher = more signal;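 also: score merges feature fluorescence with signal-to-noise for each printed compound spot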
[2] = system: Human papillomavirus type 1a E7 protein (residues 1-88); assay: HPV1a E7 small-molecule binders, primary screen, biochemical, small-molecule microarray, residues 1-88, 635 nm (AID 1129); settings: small-molecule microarray binding, fluorescence 635 nm; higher = more signal
[3] = target: Focal adhesion kinase 1 (Homo sapiens) (UniProt Q05397); assay: small-molecule microarray binders of FAK, primary screen, biochemical, 635/667 nm fluorescence, BSA, DTT (AID 1130); settings: PTK2 binding, 635 nm fluorescence, higher = more signal;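 also: composite of spot emission at 667 nm and signal to noise over triplicate slides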
[4] = system: Fibrinogen (Alexa647-labelled); assay: fibrinogen binders on compound microarrays, profiling panel, artefact control for SMM control-protein annotation, biochemical, small-molecule microarray, 635/667 nm fluorescence (AID 1131); settings: fibrinogen-A647 binding fluorescence, higher = more signal;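 also: z-score merges 667 nm fluorescence with per-spot signal-to-noise over triplicate slides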
[5] = target: Follistatin (Homo sapiens) (UniProt P19883); assay: follistatin binders on small-molecule microarrays, primary screen, biochemical, small-molecule microarray, 635/667 nm fluorescence (AID 1132); settings: FST binding, 635 nm fluorescence, higher = more signal
[6] = target: Fibroblast growth factor 2 (Homo sapiens) (UniProt P09038); assay: FGF2 binders on small-molecule microarrays, primary screen, biochemical, small-molecule microarray, 635/667 nm fluorescence (AID 1133); settings: small-molecule microarray binding, FGF2, fluorescence 635/667; higher = more signal
[7] = mitochondrial membrane potential change in A549 cells, profiling panel, cell-based, JC-1 fluorescence, basal, 24 h, 100 nL (AID 1138); settings: higher = more signal;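 also: A549 lung adenocarcinoma cells under basal conditions with no added stimulus; test concentration not given here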
Lefty1 = Lefty1 binders on small-molecule microarrays, primary screen, biochemical, small-molecule microarray, 635/667 nm fluorescence (AID 1139); settings: small-molecule microarray binding, fluorescence 635/667; higher = more signal
[8] = system: wheat germ agglutinin (Triticum aestivum), Alexa647-labelled; assay: wheat germ agglutinin binders on compound microarrays, profiling panel, artefact control for SMM control-protein annotation, biochemical, small-molecule microarray, 635/667 nm fluorescence (AID 1140); settings: WGA-A647 binding, 635 nm fluorescence, higher = more signal;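 also: score merges 667 nm feature emission with signal to noise over triplicate slides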
[9] = target: Luciferin 4-monooxygenase (Photinus pyralis) (UniProt P08659); assay: firefly luciferase enzyme inhibitors, primary screen, biochemical, luminescence, purified enzyme, 2006 set (AID 1141); settings: SteadyGlo luminescence, 30 min, higher = more signal, called active from +8 up or from −8 down;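 also: cell-free assay with purified firefly luciferase at 100 ng per well in PBS; test concentration not given here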
[10] = system: Wnt5a (protein binding on small-molecule microarray); assay: Wnt5a binders on small-molecule microarray, primary screen, biophysical, 635/667 nm fluorescence (AID 1142); settings: 635 nm fluorescence, higher = more signal;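 also: fluorescence read at 667 nm with signal to noise per printed feature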
[11] = cell viability in Huh7 cells, primary screen, cytotoxicity control for HCV replication inhibitor project, CellTiter-Glo luminescence, basal, 48 h (AID 1143); settings: Huh7 HCV replicon, higher = more signal, called active from +8 up or from −8 down;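 also: Huh7 hepatoma cells carrying a hepatitis C replication reporter with no stimulus; test concentration not given here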
[12] = P. aeruginosa biofilm formation inhibitors, primary screen, PAO1 strain, BacTiter-Glo luminescence, LB-PBS (AID 1144); settings: 12 h, higher = more signal
[13] = CREB reporter modulators without forskolin, primary screen, cell-based, PC12, CRE-LacZ reporter, unstimulated (AID 1145); settings: no forskolin, luminescence, 4.5 h, higher = more signal, called active from +8 up or from −8 down
[14] = CREB reporter modulators under forskolin, primary screen, cell-based, PC12, CRE-LacZ reporter, forskolin-stimulated (AID 1146); settings: luminescence, 4.5 h, higher = more signal, called active from +8 up or from −8 down;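 also: PC12 cells with 6xCRE LacZ reporter stimulated by forskolin 10 µM; beta-galactosidase reporter signal reflecting CREB driven transcription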
[15] = target: Streptavidin (Streptomyces avidinii) (UniProt P22629); assay: streptavidin binders on small-molecule microarray, primary screen, artefact control for SMM compound annotation, biophysical, 635/667 nm fluorescence (AID 1147); settings: streptavidin binding, higher = more signal;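 also: signal reflects streptavidin binding to arrayed compounds as a control protein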
[16] = small-molecule binders of probe aInhba, primary screen, biochemical, small-molecule microarray, 635/667 nm fluorescence (AID 1148); settings: higher = more signal;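 also: score merges 667nm spot fluorescence with signal-to-noise for antibody binding to printed compounds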
Torsin-1A (Homo sapiens) [17] = target: Torsin-1A (Homo sapiens) (UniProt O14656); assay: torsin A binders from cell lysate, primary screen, small-molecule microarray, wild-type, 635/667 nm (AID 1149); settings: COS7 hTOR1A-WT lysate, 635 nm fluorescence, higher = more signal
Torsin-1A (Homo sapiens) [18] = target: Torsin-1A (Homo sapiens) (UniProt O14656); assay: small-molecule binders of mutant TOR1A in lysate, primary screen, cell lysate, small-molecule microarray, COS7 lysate, 635/667 nm fluorescence (AID 1150); settings: COS7 hTOR1A mutant lysate, 635 nm fluorescence, higher = more signal;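 also: score pools 667 nm emission and signal to noise measuring lysate protein binding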
[19] = system: Sonic hedgehog protein (Shh); assay: small-molecule binders of Shh protein, primary screen, biochemical, small-molecule microarray, 635/667 nm fluorescence (AID 1151); settings: small-molecule microarray binding, 635 nm fluorescence; higher = more signal;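 also: Shh protein binding to compounds spotted on small-molecule microarray slides; score combines spot fluorescence intensity with signal-to-noise across triplicate slides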

Focal adhesion kinase 1 (Homo sapiens), sequence (Q05397 whole entry, looked up): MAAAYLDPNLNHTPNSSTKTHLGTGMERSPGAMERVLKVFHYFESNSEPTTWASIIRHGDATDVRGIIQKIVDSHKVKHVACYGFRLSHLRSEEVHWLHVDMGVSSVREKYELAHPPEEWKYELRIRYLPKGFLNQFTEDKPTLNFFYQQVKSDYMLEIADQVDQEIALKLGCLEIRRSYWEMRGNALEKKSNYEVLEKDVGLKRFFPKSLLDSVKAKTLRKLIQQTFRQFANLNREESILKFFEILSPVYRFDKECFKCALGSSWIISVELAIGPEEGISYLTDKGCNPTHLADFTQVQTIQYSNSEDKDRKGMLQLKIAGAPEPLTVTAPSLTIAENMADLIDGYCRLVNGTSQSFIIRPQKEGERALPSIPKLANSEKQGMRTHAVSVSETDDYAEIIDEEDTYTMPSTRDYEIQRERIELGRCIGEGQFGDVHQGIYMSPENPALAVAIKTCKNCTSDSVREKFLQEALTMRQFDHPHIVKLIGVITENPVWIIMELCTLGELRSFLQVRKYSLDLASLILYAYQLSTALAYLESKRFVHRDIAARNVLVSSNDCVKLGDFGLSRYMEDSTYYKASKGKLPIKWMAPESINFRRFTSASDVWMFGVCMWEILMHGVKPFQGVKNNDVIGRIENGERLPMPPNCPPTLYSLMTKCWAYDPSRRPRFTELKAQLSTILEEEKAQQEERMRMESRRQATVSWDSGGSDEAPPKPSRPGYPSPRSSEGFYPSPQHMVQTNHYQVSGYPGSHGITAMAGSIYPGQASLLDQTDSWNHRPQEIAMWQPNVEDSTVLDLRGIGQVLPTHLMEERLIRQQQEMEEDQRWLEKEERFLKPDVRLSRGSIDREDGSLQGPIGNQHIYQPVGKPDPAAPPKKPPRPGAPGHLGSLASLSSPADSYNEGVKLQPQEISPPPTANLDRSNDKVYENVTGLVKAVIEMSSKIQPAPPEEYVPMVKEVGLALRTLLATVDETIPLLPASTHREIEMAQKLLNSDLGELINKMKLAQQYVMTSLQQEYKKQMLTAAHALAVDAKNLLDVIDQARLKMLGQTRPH
Torsin-1A (Homo sapiens), sequence (O14656 whole entry, looked up): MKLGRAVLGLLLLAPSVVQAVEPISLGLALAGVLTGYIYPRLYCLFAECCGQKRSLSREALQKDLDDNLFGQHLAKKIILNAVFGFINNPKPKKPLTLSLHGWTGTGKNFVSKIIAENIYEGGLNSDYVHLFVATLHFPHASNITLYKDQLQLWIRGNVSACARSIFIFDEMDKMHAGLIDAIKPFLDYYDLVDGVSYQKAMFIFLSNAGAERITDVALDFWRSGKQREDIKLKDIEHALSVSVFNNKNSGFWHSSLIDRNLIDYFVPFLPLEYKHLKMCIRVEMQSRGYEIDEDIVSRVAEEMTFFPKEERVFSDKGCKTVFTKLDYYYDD
Luciferin 4-monooxygenase (Photinus pyralis), sequence (P08659 whole entry, looked up): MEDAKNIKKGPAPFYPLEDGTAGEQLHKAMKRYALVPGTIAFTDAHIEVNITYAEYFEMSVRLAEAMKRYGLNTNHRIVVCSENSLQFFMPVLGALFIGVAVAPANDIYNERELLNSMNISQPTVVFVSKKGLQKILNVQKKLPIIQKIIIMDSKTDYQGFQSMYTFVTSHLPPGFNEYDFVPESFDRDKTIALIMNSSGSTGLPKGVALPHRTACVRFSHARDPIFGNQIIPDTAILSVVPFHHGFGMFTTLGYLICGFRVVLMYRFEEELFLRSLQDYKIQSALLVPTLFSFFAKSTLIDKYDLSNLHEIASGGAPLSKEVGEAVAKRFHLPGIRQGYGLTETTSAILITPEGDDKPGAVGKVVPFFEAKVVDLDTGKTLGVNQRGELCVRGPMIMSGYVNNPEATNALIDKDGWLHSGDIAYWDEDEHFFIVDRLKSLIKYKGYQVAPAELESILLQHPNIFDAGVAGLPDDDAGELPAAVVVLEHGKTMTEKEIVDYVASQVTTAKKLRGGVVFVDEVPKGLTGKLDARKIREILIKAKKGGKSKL
Fibroblast growth factor 2 (Homo sapiens), sequence (P09038 whole entry, looked up): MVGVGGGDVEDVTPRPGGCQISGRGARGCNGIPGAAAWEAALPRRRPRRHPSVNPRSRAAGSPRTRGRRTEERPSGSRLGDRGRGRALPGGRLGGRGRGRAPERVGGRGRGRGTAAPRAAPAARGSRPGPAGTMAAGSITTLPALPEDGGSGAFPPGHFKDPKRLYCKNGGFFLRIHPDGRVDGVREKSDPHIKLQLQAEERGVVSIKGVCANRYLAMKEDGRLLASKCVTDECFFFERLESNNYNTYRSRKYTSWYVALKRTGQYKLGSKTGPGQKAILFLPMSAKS
Streptavidin (Streptomyces avidinii), sequence (P22629 whole entry, looked up): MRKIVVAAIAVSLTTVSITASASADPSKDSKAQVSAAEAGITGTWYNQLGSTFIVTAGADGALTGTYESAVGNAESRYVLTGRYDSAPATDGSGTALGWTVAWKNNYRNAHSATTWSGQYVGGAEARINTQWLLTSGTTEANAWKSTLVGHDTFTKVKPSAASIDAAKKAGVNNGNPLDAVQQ
Follistatin (Homo sapiens), sequence (P19883 whole entry, looked up): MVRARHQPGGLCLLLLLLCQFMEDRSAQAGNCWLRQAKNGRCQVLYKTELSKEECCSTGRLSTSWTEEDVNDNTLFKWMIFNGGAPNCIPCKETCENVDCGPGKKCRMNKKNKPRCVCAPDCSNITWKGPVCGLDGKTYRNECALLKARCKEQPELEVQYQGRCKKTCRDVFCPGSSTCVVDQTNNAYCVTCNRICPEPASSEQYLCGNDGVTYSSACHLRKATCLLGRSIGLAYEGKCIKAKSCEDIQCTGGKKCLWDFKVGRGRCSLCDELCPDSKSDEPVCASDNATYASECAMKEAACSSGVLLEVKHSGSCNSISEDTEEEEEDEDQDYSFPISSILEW

SMILES	composite z-score [1]	composite z-score [2]	composite z-score [3]	composite z-score [4]	composite z-score [5]	composite z-score [6]	z-score [7]	composite z-score (Lefty1)	composite z-score [8]	z-score [9]	composite z-score [10]	z-score [11]	z-score [12]	z-score [13]	z-score [14]	composite z-score [15]	composite z-score [16]	composite z-score (Torsin-1A (Homo sapiens) [17])	composite z-score (Torsin-1A (Homo sapiens) [18])	composite z-score [19]
O=C(N1CCCCC1)[C@@]1(CCS(=O)(=O)c2ccccc2)COC(c2ccc(OCCCO)cc2)=N1	2.55	1.22	0.298	0.839	1.4	1.52	0.32	0.126	0.848	-0.0825 (inactive)	1.17	-2.3 (inactive)	0.514 (inactive)	0.62 (inactive)	-0.334 (inactive)	1.31	0.421	1.19	0.496	0.447
COC(=O)c1c(CC[C@@H](CO)NC(=O)N2CCC[C@H]2Cn2cc(Cc3ccccc3)nn2)oc(C(C)=O)c1C(=O)OC	-0.0636	0.485	0.397	-0.522	0.613	0.147	-0.58	0.824	0.541	1.15 (inactive)	-0.0725	-0.393 (inactive)	0.726 (inactive)	-0.244 (inactive)	-0.152 (inactive)	-0.114	-0.0736	-0.0521	0.398	1.84
COC(=O)[C@@]1(Cc2ccc(F)cc2)[C@H]2c3cc(C(=O)N(C)C)n(CCc4ccc(O)c(OC)c4)c3C[C@H]2CN1C(=O)c1ccccc1	0.339	0.923	0.0947	0.886	0.472	0.741	0.345	-0.244	0.312	0.215 (inactive)	2.23	0.462 (inactive)	-0.0301 (inactive)	0.783 (inactive)	0.15 (inactive)	0.637	1.62	0.334	0.234	-0.804
NC(=O)N1C(=O)C2C(C1=O)C1C=C(CCCO)C2C(c2cccs2)N1Cc1cccc(OC(F)(F)F)c1 (stereo not given)	2.83	0.416	0.192	0.692	0.82	-0.0701	0.928	0.672	0.438	-0.929 (inactive)	-0.0995	-2.32 (inactive)	0.818 (inactive)	0.0704 (inactive)	-0.461 (inactive)	0.035	-0.114	0.726	0.981	1.4
CN(C)CCCCNC(=O)[C@@H]1C[C@@H]2C(=O)N[C@@H](Cc3ccccc3)C(=O)N2[C@@H]1c1cccc(OCCO)c1	2.09	0.579	-0.0323	0.513	1.33	1.75	1.53	1.65	0.645	-2.68 (inactive)	1.2	-1.6 (inactive)	-0.133 (inactive)	0.431 (inactive)	-0.903 (inactive)	-0.351	0.0543	0.75	1.54	1.55
CCCCCCc1nc(C2CC2)cc2c1[Si](C(C)C)(C(C)C)O[C@H]2c1ccccc1	-0.523	-0.873	0.0181	-0.675	0.0915	0.248	-0.911	1.05	-0.127	0.747 (inactive)	-0.0368	0.086 (inactive)	-0.0699 (inactive)	0.134 (inactive)	0.128 (inactive)	0.147	0.0319	0.338	0.378	1.59
COc1cc2c(cc1OC)CN(C(=O)[C@@H]1[C@H]3C(=O)O[C@H](c4ccccc4)[C@H](c4ccccc4)N3[C@H](c3ccc(OCCO)cc3)[C@@]13C(=O)Nc1ccc(C#CC4(O)CCCCCC4)cc13)CC2	0.367	1.18	-0.226	0.966	1.41	1.13	-0.989	1.38	0.831	-7.42 (inactive)	0.754	-3.13 (inactive)	-1.35 (inactive)	-0.608 (inactive)	0.419 (inactive)	1.51	-0.164	0.746	1.09	1.44
C=C[C@@H](COC(C)=O)N(C(=O)OC(C)(C)C)S(=O)(=O)c1ccc(Br)cc1	1.5	0.966	0.233	0.741	1.53	1.89	0.307	1.65	1.1	-0.149 (inactive)	0.423	-0.284 (inactive)	1.01 (inactive)	0.391 (inactive)	-0.739 (inactive)	0.802	-0.231	0.814	0.559	2.16
Cc1ccc(S[C@]2(C(=O)O)CC(=O)N(Cc3ccccc3Cl)[C@@H]2c2ccc(CO)cc2I)cc1	0.12	0.193	0.287	-0.147	0.257	0.261	-0.134	-1.23	0.435	0.341 (inactive)	-0.3	-2.09 (inactive)	-0.309 (inactive)	1.2 (inactive)	3 (inactive)	-0.657	-0.649	0.294	0.396	0.0254
